# Assay results from ChEMBL document CHEMBL3988442, “University of Dundee, Small-Polar-MMV Screening Library” (2021).
# The whole screen tested about 48,000 compounds, of which about 13,000 (27%) showed an effect of 50% or more. Some of the results follow.
# Tested on: Wolbachia pipientis
# Assay: Anti-Wolbachia Cell-Based Screen
# Format: functional
# Design: scale not given: in the data most compounds retested in dose-response had high values
# Conditions: 5 µM
row,Structure (SMILES),Percent Effect [%]
1,Cn1nc(CNc2ncccn2)c2c1CN(c1cnccn1)CC2,89.69
2,Cn1c(CCNc2nccnc2C#N)nc2ccc(F)cc21,-0.9847
3,CCOC(C)c1nc(Cn2cc(-n3cccc3)cn2)cs1 (stereo not given),-7.68
4,O=C(O)C(F)(F)F.O=C(O)C(F)(F)F.O=C(O)C(F)(F)F.c1coc(CN2C[C@@H]3OCCN(CCN4CCCC4)[C@@H]3C2)c1,-5.292
5,CN(C)S(=O)(=O)N1CCC(c2c(C(N)=O)sc3ccccc23)C1 (stereo not given),94.67
6,COCCN(C)C(C(=O)O)c1cc(Cl)ccc1OC (stereo not given),-4.575
7,CC(C#N)(NC(=O)COc1ccccc1Br)C1CC1 (stereo not given),18.27
8,CC(C)C(c1cccnc1)N(C)C(=O)Cc1c(F)cccc1F (stereo not given),1.062
9,COc1ccccc1-c1cc(C(=O)N(C)C)nc2c1cnn2C,124.6
10,COc1ccc(S(=O)(=O)N2CCn3nc(C)nc3C2)cc1C,-5.027
11,Cc1ccc(F)cc1C(=O)N1CCOCC12CCCC2,111.7
12,O=C(c1cccc(S(=O)(=O)NCCCc2ncc[nH]2)c1)N1CCOCC1,-4.417
13,COc1ccc(-c2n[nH]c(C)c2CC(=O)N2CCOCC2)cc1,82.2
14,CCn1cnnc1CN(C)C(=O)c1cc(COc2cccc(F)c2)[nH]n1,-21.78
15,CN(C)C1CC2(CCN(C(=O)NC3CC3)CC2)c2ccccc21.O=C(O)C(F)(F)F (stereo not given),-41.61
16,Cc1cc(C(F)(F)F)cc(=O)n1CCCn1cnnn1,-2.026
17,O=C(O)C(F)(F)F.O=C(c1ccccn1)N1CCC2(CC1)C(=O)Nc1ccccc12,-9.696
18,CC(=O)c1cccc(S(=O)(=O)N2CCC(c3n[nH]c(C)n3)CC2)c1,-14.04
19,CCOc1ccccc1-c1cc2c(cc1C(N)=O)OCO2,-7.69
20,Cc1ccc(Cl)cc1-n1nnnc1C1(N2CCCC2)CCCC1,-26.05
21,O=C(NCC1CN(c2ncccn2)Cc2nccn2C1)c1cccnc1.O=C(O)C(F)(F)F (stereo not given),8.129
22,COc1cc(-c2nc(N)n[nH]2)cc(OC)c1OC,107.9
23,Cc1cnn(CC(C)NCc2c(C)nn(Cc3ccccc3)c2C)c1 (stereo not given),-7.761
24,CCOCc1cnc2n1CCN(Cc1scnc1C)C2C.O=C(O)C(F)(F)F (stereo not given),-10.4
25,COc1ccc(CN2C[C@@H]3CN(Cc4ccoc4)C[C@@H]3C2=O)cc1.O=C(O)C(F)(F)F,-0.9609

row,Structure (SMILES),Percent Effect [%]
1,CCC(O)CN(Cc1cccc(C(=O)N(C)C)c1)c1ccccc1 (stereo not given),6.575
2,C[C@@H]1C(=O)NC[C@H]2CN(Cc3ccc4c(c3)OCO4)C[C@H]21.O=C(O)C(F)(F)F,109.9
3,NC(=O)CCCNC(=O)CCc1cc(Br)cs1,8.374
4,CN(C)c1nc(N)nc(CN2CCCC2c2ccsc2)n1 (stereo not given),99.77
5,CCn1c(CN(C)C)nnc1C1CCN(Cc2ccc(Cl)c(F)c2)CC1,-16.98
6,CCC1=N[C@@]2(CC[C@@H]3CN(C(=O)NCc4ccccc4)C[C@@H]32)C(=O)N1C,-13.65
7,CCc1noc(CN2CCN(C(=O)c3ccccn3)CC2)n1,-5.851
8,Cc1ccc2[nH]nc(C(=O)NCC3CCN(Cc4c[nH]cn4)C3)c2c1 (stereo not given),-10.2
9,O=C(NCCc1ccn(-c2ccccc2)n1)N1CCSCC1,87.95
10,CCN(CC)C(=O)N1CCN(C(=O)C2CCCc3[nH]ncc32)CC1 (stereo not given),-7.717
11,CC1=N[C@@]2(CC[C@@H]3CN(C(=O)NCC(C)C)C[C@@H]32)C(=O)N1C,7.686
12,CCN(c1ccc(C(=O)NCc2ccnc(C)n2)cc1)C(C)C,-16.63
13,c1cnn(-c2ccc(CN3CCOC(Cn4cncn4)C3)cc2)c1 (stereo not given),-5.555
14,Cc1cc(N(C)C)nc(N(C)Cc2csc(C)n2)n1,-1.887
15,Cc1cccc(OC2CCN(C(=O)Cn3ccc4ccccc43)CC2)n1,1.872
16,CCc1ncnc(N2CCOCC2C(N)=O)c1F (stereo not given),114.1
17,NC(=O)c1nc2c(s1)CCN(Cc1ccccc1)CC2.O=C(O)C(F)(F)F,-10.1
18,NC(=O)CC1CCN(c2ncnc3cccc(F)c23)CC1,0.8232
19,COc1cccc(C(=O)N2CC[C@@H]3[C@H](CC2)N(C)CCS3(=O)=O)c1.O=C(O)C(F)(F)F,-1.721
20,CC(=O)N1N=C(Cc2ccccc2)OC1C(=O)NCC(C)C (stereo not given),119.9
21,N#Cc1ccccc1N1CCCN(C(=O)NCc2cc[nH]n2)CC1,136.7
22,CCCN1CC2(CCN(c3cc(C4CC4)ncn3)CC2)CC1C(=O)O (stereo not given),-4.033
23,O=C(NCCc1cccnc1)C1CCCN(Cc2ccco2)C1 (stereo not given),-20.69
24,Cc1nn(CCC#N)c(C)c1[C@@H]1C=C[C@@H](NCc2ccc(F)cc2)C1,-3.605
25,CCN1CCN(CCNC(=O)c2sc(C(C)C)nc2C)CC1,114.4
